FMDV antiviral: High Throughput Screening for Foot and Mouth Disease Virus Antivirals | FMDV antiviral cell-based qHTS | Potency, µM (top dose mostly 57.9 µM), hits mostly inhibitors | hit rate 1.2% among 410,000; calls by dose curve; tested in HEK293T cells; note: read-out not given here; nearly all actives have a fitted effect of over 45% in size
RE007 growth inh: qHTS Assay for Inhibitors of the HIV-1 protein Vpr; S. pombe RE007 Vpr strain, BacTiter-Glo ATP luminescence, 24 h; Potency, µM (top dose mostly 92.2 µM), actives largely listed as inhibitors; hit rate 0.21% among 360,000; active = well fitted falling curve with a large enough effect; inconclusive = small, poorly fitted or top-dose-only effect; inactive = no such curve, though single readings can be large or run the other way; note: nearly all actives have a fitted effect of over 50% in size
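Fission yeast strain RE007, carrying one chromosomally integrated HIV-1 vpr copy, was seeded at OD 0.01 in PMG+AL medium with 23 nL pinned compound. After 24 h at 30 °C and 99% humidity, viability was read by BacTiter-Glo luminescence.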
Giardia FBPA inh: qHTS Assay for Inhibitors of Fructose-1,6-bisphosphate Aldolase from Giardia Lamblia | A8B2U2 | purified Giardia FBPA | Potency, µM (titrated, usually from 59.6 µM), usual class: inhibitors | hit rate 0.71% among 290,000 | AID 2451, 2010; note: nearly all actives have a fitted effect of over 55% in size
Target sequence (A8B2U2 whole entry, looked up): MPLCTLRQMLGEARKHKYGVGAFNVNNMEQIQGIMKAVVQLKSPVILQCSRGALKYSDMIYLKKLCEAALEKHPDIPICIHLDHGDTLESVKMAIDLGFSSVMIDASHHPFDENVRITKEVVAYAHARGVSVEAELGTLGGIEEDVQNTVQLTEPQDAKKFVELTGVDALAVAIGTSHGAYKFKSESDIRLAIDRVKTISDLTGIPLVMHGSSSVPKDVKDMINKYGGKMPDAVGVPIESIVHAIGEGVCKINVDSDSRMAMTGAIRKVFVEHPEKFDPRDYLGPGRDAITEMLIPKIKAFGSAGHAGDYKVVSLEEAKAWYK
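Giardia FBPA (40 nM reagent) was preincubated 10 min at RT with compound (up to 57.5 uM final), then substrate plus GAPDH/TPI/NAD/arsenate coupling system with diaphorase/resazurin was added; resorufin fluorescence (525/598 nm) was read after 20 min.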
HCMV inh: qHTS Assay for inhibitors of the human cytomegalovirus (HCMV); HFF cells, HCMV-luciferase reporter, 72 h; stronger effect = lower value; hit rate 4.5% among 410,000; activity change, negative = inhibition, % at 57.5 µM; in the data active = activity change below about -60%; inconclusive = no clear call, values can overlap the other calls; inactive = above about -39%
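Two compound doses tested in HFFs infected with HCMV-luciferase, MOI 1 PFU/cell, 72 h at 37C. Lysate luminescence read with OneGlo; data normalized against buffer-only and 10uM Salinomycin inhibitor controls.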
TbPYK inhibitor: qHTS of Trypanosoma Brucei Inhibitors. hit rate 0.12% among 410,000. Potency, µM (top dose mostly 76.8 µM), actives largely listed as inhibitors. pyruvate kinase (Trypanosoma brucei), Q57TT1. TbPYK enzyme, Kinase-Glo Plus ATP luminescence, 45 min; note: nearly all actives have a fitted effect of over 50% in size
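Assay buffer: 50 mM TEA pH 7.2, 100 mM KCl, 10 mM MgCl2, 0.05% BSA, 0.01% Tween-20. Pyruvate kinase from T. brucei plus substrate met compound, then ADP (130 uM final). Luminescence was read post 45 min RT.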
Sm TGR block: qHTS Assay for the Inhibitors of Schistosoma Mansoni Peroxiredoxins | Schistosoma mansoni thioredoxin glutathione reductase (TGR), Q962Y6 | purified TGR, DTNB reduction, TNB absorbance 405 nm | Potency, µM (series often up to 114 µM), most hits filed as inhibitors | hit rate 3% among 360,000 | AID 485364, 2010; note: nearly all actives have a fitted effect of over 60% in size
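TGR 20 nM + NADPH 100 uM (dispensed conc.), cpd preinc 15 min RT; start with NADPH (500 uM addition) then DTNB (15 mM addition). Kinetic TNB absorbance, 405 nm filter. Four-parameter Hill fit across titration.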
Hits are given with their value; i = inactive; ? = inconclusive; nt = no result given; ! = repeats disagree. Hits are enriched below; roughly 7.7% of the tested compounds scored in any of these assays. Unless noted, calls come from the whole dose curve; as a rule, active = well fitted curve in the direction sought with a large enough effect; inconclusive = small, poorly fitted or top-dose-only effect, or another doubt; inactive = no such curve, though single readings can be large; an effect the other way counts as inactive or inconclusive.

SMILES	FMDV antiviral	RE007 growth inh	Giardia FBPA inh	HCMV inh	TbPYK inhibitor	Sm TGR block
Cc1ccc(C(=O)Nc2ccccc2-c2ccccc2)o1	i	i	i	-67	i	i
Cc1nc(N=Nc2cc(S(=O)(=O)O)c3cc([N+](=O)[O-])cc(S(=O)(=O)O)c3c2)c(COP(=O)(O)O)c(C=O)c1O	i	nt	i	nt	nt	nt
O=C(N/N=C/c1cccs1)c1ccc(NC(=O)c2ccccc2Cl)cc1	i	i	i	-65.5	i	i
CCn1c(=O)cc(C(=O)OC)sc1=Nc1ccc(F)c(F)c1	32µM	i	i	i	i	i
CCOC(=O)/C(=C/c1ccccc1)NC(=O)c1ccco1	i	i	i	i	i	i
COc1cc(C2NC(=O)N(C)C3=C2C(=O)N(c2ccccc2)C3)ccc1O (stereo not given)	i	nt	nt	-97	i	?
O=C(c1nn2c(C(F)(F)F)cc(-c3ccccc3)nc2c1Cl)N1CCN2CCCC2C1 (stereo not given)	i	i	i	-61.3	i	i
O=C(Nc1nc2c(s1)CCc1ccccc1-2)c1cccs1	?	i	i	i	i	i
COc1ccc(C2C(C(=O)c3ccco3)=C(O)C(=O)N2CCc2ccccc2)cc1OC (stereo not given)	i	i	i	i	i	i
COc1cccc(-c2cc(C(=O)NCC3CCCO3)c3cc(Br)cc(C)c3n2)c1 (stereo not given)	i	i	i	-60	i	i
Cc1ccc(C)c(S(=O)(=O)ON2C(=O)c3ccccc3C2=O)c1	?	i	i	i	?	0.89µM
CCN=C1NC(c2ccc(F)cc2)C(C(=O)OC)=C(C)N1Cc1cccc(C(F)(F)F)c1 (stereo not given)	nt	nt	nt	i	nt	nt
C#CC(C)(CC)NC(=O)Cn1nnc(-c2ccc(OCc3ccccc3F)cc2)n1 (stereo not given)	i	nt	nt	i	i	i
Cc1ccc(S(=O)(=O)NCC(=O)N(CCc2ccccc2)CC(=O)NCc2ccco2)cc1	i	i	i	i	i	35µM
CCc1ccccc1NC(=O)Cn1nc(CC)n2c(cc3sccc32)c1=O	i	nt	nt	i	i	?
Cc1sc2nc(C3CC3)nc(N3CCN(C(=O)c4ccc(F)cc4)CC3)c2c1C	i	i	nt	-81	i	i
O=C(COC(=O)c1cc(F)cc(F)c1)NCCCc1ccccc1	i	i	i	i	i	i
CCCC(=O)OC[C@H]1CN(C2CCCC2)S(=O)(=O)c2c(Oc3ccc(F)cc3OC)cccc2O1	nt	nt	nt	i	nt	nt
Cc1ccc(-c2c[n+](CC(=O)Nc3ccc(C)cc3C)c3n2CCC3)cc1	i	i	i	-71	i	i
COc1ccc(-n2c(-c3ccc(Br)cc3)c[n+]3c2SC(C)C3)cc1 (stereo not given)	?	i	i	-96.3	i	i
CC[n+]1c(/C=C2/C=C(C)CC(C)C2)sc2ccccc21 (stereo not given)	?	i	?	i	?	40µM
CCN(CC)C(=O)CC(c1ccc(OC)cc1)c1c(OC)cc(OC)c2c(-c3ccccc3)cc(=O)oc12 (stereo not given)	nt	nt	i	nt	nt	nt
Cc1cnc(SCCN2CCOCC2)nc1C1CCCN(C(=O)c2cccc3c(C)c(C)[nH]c23)C1 (stereo not given)	i	nt	nt	nt	nt	nt
C=CCN1[C@@H](C)[C@H](c2ccccc2)Oc2cccc(N3CCCC3)c2S1(=O)=O	nt	nt	nt	i	nt	nt
N=C1/C(=C\c2coc3ccccc3c2=O)C(=O)N=C2SC(c3ccncc3)=NN12	16µM	14µM	i	i	i	i
SMILES	FMDV antiviral	RE007 growth inh	Giardia FBPA inh	HCMV inh	TbPYK inhibitor	Sm TGR block
O=C1C=C(NNC(=O)c2ccccc2Br)CCC1	i	i	i	-62.3	i	i
COc1ccc2[nH]cc(CCNc3ccnc(-c4ccc(C(=O)N(C)C)cc4)n3)c2c1	i	nt	i	nt	nt	nt
O=C(CCN1CCc2ccccc2C(c2ccccc2)C1)c1ccc2c(c1)OCCO2 (stereo not given)	i	5.6µM	i	i	?	0.56µM
CCc1ccc(-n2c(O)c(C=NCCN(CC)CC)c(=O)[nH]c2=O)cc1	i	i	i	i	i	22µM
COc1cc(C(=O)Oc2c(CN3CCOCC3)cc(Cl)c3cccnc23)cc(OC)c1OC	?	i	?	nt	i	i
O=C(CSc1nnc(SCC(=O)c2ccco2)s1)c1ccco1	i	i	i	i	i	39.8µM
O=c1c2ccccc2n2c(-c3ccccc3F)nnc2n1CCc1ccccc1	i	nt	nt	i	i	i
COc1cccc(OC)c1CN1CCC2(CCC(CNC(=O)c3ccn(C)n3)O2)CC1 (stereo not given)	i	nt	nt	nt	nt	nt
CCN(CC)CCCN(C(=O)c1cccc(C)c1)c1nc(-c2ccc(OC)cc2)cs1	i	i	i	-94.7	i	i
COC(=O)c1cc2ccsc2n1CC(=O)Nc1cc(Cl)ccc1OC	nt	i	i	-97	i	i
CC[C@H](C)[C@@H](CNC)NC[C@@H](Cc1ccc(O)cc1)NCC(C)(C)C	i	i	?	i	i	i
NC(=S)N/N=C/c1ccc(-c2cc(Cl)cc(Cl)c2)o1	i	i	i	?	i	?
O=C1S/C(=C\C=C\c2ccco2)C(=O)N1c1ccccc1	i	i	i	i	i	45µM
COc1ccc(NC(=O)CSc2c3c(nc4cc(Cl)ccc24)CCCC3)cc1OC	?	i	i	i	i	i
C=CCN1C(=O)c2ccc(C(=O)N3CCC(C(N)=O)CC3)cc2C1=O	i	i	nt	-86	i	i
CC1=NN(c2ccc(C)cc2)C(=O)/C1=C\C=C\c1ccccc1	28.2µM	i	i	-81.1	i	i
Fc1cccc(Nc2nc3ccccc3n3nnnc23)c1	i	i	i	i	i	i
COc1ccc(C2=Nn3c(nnc3-c3ccccc3OC)SC2)cc1OCC1CC1	?	nt	nt	-84	i	nt
C/C(=N\NC(=O)C(c1ccccc1)c1ccccc1)c1ccc(O)cc1	i	i	i	i	i	i
CCCC(=O)NC(c1ccc2c(c1)OCO2)c1cc(Cl)c2cccnc2c1O (stereo not given)	i	i	?	nt	i	i
CCCCC(=O)NC(N1CCCCC1)C(Cl)(Cl)Cl (stereo not given)	i	i	i	i	?	11.2µM
C=C1C(=O)OC2CC(C)C3C=CC(=O)C3(C)C(O)C12 (stereo not given)	8.9µM	i	nt	nt	i	nt
CCCC(=O)C1=C(O)C(C(=O)OC)C(C)(C)CC1=Nc1ccccc1 (stereo not given)	i	i	i	i	i	i
CC(C)CCn1c(Sc2nc3ccccc3s2)nc2c1c(=O)[nH]c(=O)n2C	32µM	i	i	i	i	i
Cc1ccc(S(=O)(=O)n2nc(OC(=O)c3ccccc3F)cc2N)cc1	i	i	i	i	i	16µM
CCOc1ccc(CNC(=O)CSc2nnc(C)c3c(C)n(-c4ccccc4)nc23)cc1	?	nt	nt	?	i	i
Cc1ncc(CN2CCCC(C(=O)Nc3ccc(-c4ccco4)cc3)C2)cn1 (stereo not given)	i	i	nt	i	i	44.7µM
CC(=O)N1CCN(c2nc3c(F)cc(F)cc3s2)CC1	i	nt	nt	i	i	i

Compound activity from PubChem.
